Data: PubChem BioAssay (Tox21)
Inconclusive results are not listed. Active and inactive are the calls of the source. Unless noted, calls follow the shape of the dose curve; as a rule, active = well fitted curve in the direction sought with a large enough effect in the repeat runs; inconclusive = weak or mixed curves; inactive = no such curve, though single readings can be large; an effect the other way counts as inactive or inconclusive.

How the values were obtained:
[1] = target: Peroxisome proliferator-activated receptor delta (Homo sapiens) (UniProt Q03181); experiment: qHTS assay to identify small molecule agonists of the peroxisome proliferator-activated receptor delta (PPARd) signaling pathway (AID 743212; calls by dose curve; also: % is scaled to controls: 0 for no effect and ±100 for the full control effect)
Peroxisome proliferator-activated receptor delta (Homo sapiens), sequence (Q03181 whole entry, looked up): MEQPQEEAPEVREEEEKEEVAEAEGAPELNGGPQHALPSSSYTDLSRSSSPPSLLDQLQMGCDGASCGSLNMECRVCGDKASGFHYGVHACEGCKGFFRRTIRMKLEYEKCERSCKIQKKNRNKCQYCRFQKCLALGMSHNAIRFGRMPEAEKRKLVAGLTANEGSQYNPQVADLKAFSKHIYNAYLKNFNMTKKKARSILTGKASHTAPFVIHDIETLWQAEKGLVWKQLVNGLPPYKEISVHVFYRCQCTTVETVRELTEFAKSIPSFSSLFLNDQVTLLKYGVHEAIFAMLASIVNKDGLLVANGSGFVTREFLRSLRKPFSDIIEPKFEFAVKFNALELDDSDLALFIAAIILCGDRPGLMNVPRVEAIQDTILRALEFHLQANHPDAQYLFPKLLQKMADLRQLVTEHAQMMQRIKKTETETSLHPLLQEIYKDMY
Procedure, shortened: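 Tox21 library screened in GeneBLAzer PPARd UAS-bla HEK293H cells. After compound treatment at 37 C, a FRET-based beta-lactamase substrate was applied for 2 h and fluorescence recorded.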

[2] = qHTS assay to identify small molecule antagonists of the peroxisome proliferator-activated receptor delta (PPARd) signaling pathway - cell viability counter screen (AID 743213); also: % is scaled to controls: 0 for no effect and ±100 for the full control effect; nearly all actives have a fitted effect of over 50% in size
Procedure, shortened: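 Cytotoxicity counter screen: CellTiter-Glo luminescence read 30 min after addition, in the same wells as the reporter assay. There, PPARd UAS-bla HEK293H cells (3000/well) were treated 17 h at 37 C with compound and 300 nM L165041.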

[3] = target: Peroxisome proliferator-activated receptor delta (Homo sapiens) (UniProt Q03181); experiment: qHTS assay to identify small molecule antagonists of the peroxisome proliferator-activated receptor delta (PPARd) signaling pathway (AID 743215; active = well fitted inhibition curve with a large enough effect in the signal ratio in the repeat runs, not every such curve was filed as active; the % refers to the signal ratio;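 also: cells stimulated with agonist L165041 at 300 nM final during compound exposure; series mostly up to about 62 µM; % is scaled to controls: 0 for no effect and ±100 for the full control effect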)
Procedure, shortened: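 Agonist L165041 (300 nM final) added with compound to PPARd-bla HEK293H UAS-bla reporter cells; 17 h incubation at 37 C. Read-out: LiveBLAzer FRET substrate, 2 h at room temperature, fluorescence intensity.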

[4] = target: Bile acid receptor (Homo sapiens) (UniProt Q96RI1); experiment: qHTS assay to identify small molecule antagonists of the farnesoid-X-receptor (FXR) signaling pathway (AID 743217; active = well fitted inhibition curve with a large enough effect in the signal ratio in the repeat runs, not every such curve was filed as active; the % refers to the signal ratio; also: % is scaled to controls: 0 for no effect and ±100 for the full control effect)
Bile acid receptor (Homo sapiens), sequence (Q96RI1 whole entry, looked up): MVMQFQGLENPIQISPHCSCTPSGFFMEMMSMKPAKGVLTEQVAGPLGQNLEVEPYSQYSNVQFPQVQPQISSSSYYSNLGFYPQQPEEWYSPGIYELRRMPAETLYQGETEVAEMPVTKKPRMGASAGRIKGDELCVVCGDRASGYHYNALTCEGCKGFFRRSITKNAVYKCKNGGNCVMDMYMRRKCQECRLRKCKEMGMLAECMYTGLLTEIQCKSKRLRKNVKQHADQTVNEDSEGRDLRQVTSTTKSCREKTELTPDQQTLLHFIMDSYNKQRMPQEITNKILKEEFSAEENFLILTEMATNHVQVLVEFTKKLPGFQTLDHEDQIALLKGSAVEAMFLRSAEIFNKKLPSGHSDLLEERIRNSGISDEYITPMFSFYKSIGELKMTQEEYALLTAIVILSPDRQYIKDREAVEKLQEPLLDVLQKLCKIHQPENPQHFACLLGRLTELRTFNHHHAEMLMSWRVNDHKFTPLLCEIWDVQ
Procedure, shortened: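 Antagonist mode: chenodeoxycholic acid at 50 uM final stimulates a UAS-driven beta-lactamase reporter in HEK 293T FXR-bla cells during 16 h, 37C compound exposure. Read-out is FRET substrate fluorescence after 2 h at room temperature.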

[5] = qHTS assay to identify small molecule agonists of the farnesoid-X-receptor (FXR) signaling pathway - cell viability counter screen (AID 743218); also: % is scaled to controls: 0 for no effect and ±100 for the full control effect; nearly all actives have a fitted effect of over 45% in size
Procedure, shortened: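 Viability counter screen in the same wells: CellTiter-Glo luminescence, 30 min room-temperature incubation, measured after the beta-lactamase read. Cells were GeneBLAzer FXR-UAS-bla HEK 293T, compound-treated 16 h at 37C.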

[6] = target: Bile acid receptor (Homo sapiens) (UniProt Q96RI1); experiment: qHTS assay to identify small molecule agonists of the farnesoid-X-receptor (FXR) signaling pathway (AID 743220; active = well fitted activation curve with a large enough effect in the signal ratio in the repeat runs, not every such curve was filed as active; the % refers to the signal ratio; also: % is scaled to controls: 0 for no effect and ±100 for the full control effect)
Procedure, shortened: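 FXR-UAS-bla HEK 293T cells carrying a UAS-driven beta-lactamase reporter were plated for 5 h at 37C/5% CO2, then exposed to DMSO-dissolved Tox21 10K compounds for 16 h at 37C. A LiveBLAzer B/G FRET substrate was loaded for 2 h at room temperature before fluorescence reading.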

[7] = qHTS assay to identify small molecule antagonists of the farnesoid-X-receptor (FXR) signaling pathway - cell viability counter screen (AID 743221; active = well fitted cell-killing curve with a large enough effect in the repeat runs, not every such curve was filed as active; also: % is scaled to controls: 0 for no effect and ±100 for the full control effect; nearly all actives have a fitted effect of over 50% in size)
Procedure, shortened: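 Multiplexed counter screen: viability of FXR-bla HEK 293T cells under agonist stimulation by chenodeoxycholic acid (50 uM, final) and test compound for 16 h at 37 C, measured by CellTiter-Glo luminescence in the reporter wells.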

[8] = target: Vitamin D3 receptor (Homo sapiens) (UniProt P11473); experiment: qHTS assay to identify small molecule agonists of the vitamin D receptor (VDR) signaling pathway (AID 743222; calls by dose curve; also: % is scaled to controls: 0 for no effect and ±100 for the full control effect)
Vitamin D3 receptor (Homo sapiens), sequence (P11473 whole entry, looked up): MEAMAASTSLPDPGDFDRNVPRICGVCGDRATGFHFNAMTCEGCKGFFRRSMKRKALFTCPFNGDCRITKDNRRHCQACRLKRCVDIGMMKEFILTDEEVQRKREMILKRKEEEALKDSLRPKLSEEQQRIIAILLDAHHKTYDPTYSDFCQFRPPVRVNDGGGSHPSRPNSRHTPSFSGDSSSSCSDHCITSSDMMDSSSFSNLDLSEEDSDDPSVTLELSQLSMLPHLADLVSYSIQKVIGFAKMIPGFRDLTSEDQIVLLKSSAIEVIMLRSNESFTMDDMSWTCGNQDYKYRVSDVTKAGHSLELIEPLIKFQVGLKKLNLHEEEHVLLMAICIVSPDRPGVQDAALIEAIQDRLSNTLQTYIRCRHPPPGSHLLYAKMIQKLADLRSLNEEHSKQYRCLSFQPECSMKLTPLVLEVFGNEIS
Procedure, shortened: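 Agonist mode, beta-lactamase reporter: fluorescence from LiveBLAzer B/G FRET substrate (2 h, room temperature) read after 16 h compound treatment at 37 C of VDR-bla cells, which were pre-incubated 4 h after seeding.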

[9] = target: Vitamin D3 receptor (Homo sapiens) (UniProt P11473); experiment: qHTS assay to identify small molecule antagonists of the vitamin D receptor (VDR) signaling pathway (AID 743223; active = well fitted inhibition curve with a large enough effect in the signal ratio in the repeat runs, not every such curve was filed as active; the % refers to the signal ratio; also: % is scaled to controls: 0 for no effect and ±100 for the full control effect)
Procedure, shortened: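 Cells carrying a VDR-driven beta-lactamase reporter (VDR-bla) were co-treated with compound and 3 nM final 1alpha,25-dihydroxyvitamin D3 for 16 h at 37C; reporter activity was measured as FRET substrate fluorescence after 2 h at room temperature.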

[10] = qHTS assay to identify small molecule agonists of the vitamin D receptor (VDR) signaling pathway - cell viability counter screen (AID 743224); also: series mostly up to about 63 µM; % is scaled to controls: 0 for no effect and ±100 for the full control effect; nearly all actives have a fitted effect of over 50% in size
Procedure, shortened: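 Counter screen run in the same wells as the VDR-bla reporter assay: CellTiter-Glo luminescence, 30 min at room temperature, after 16 h compound treatment at 37C of cells pre-plated for 4 h.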

[11] = qHTS assay to identify small molecule antagonists of the vitamin D receptor (VDR) signaling pathway - cell viability counter screen (AID 743225); also: % is scaled to controls: 0 for no effect and ±100 for the full control effect; nearly all actives have a fitted effect of over 50% in size
Procedure, shortened: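 HEK293T VDR-bla; cpd + 1a,25-(OH)2D3 3 nM final, 16 h 37C/5% CO2; B/G FRET substrate 2 h RT; then CellTiter-Glo 30 min RT, luminescence.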

[12] = qHTS assay to identify small molecule agonists of the endoplasmic reticulum stress response signaling pathway (AID 1159516; active = well fitted activation curve with a large enough effect in the signal ratio in the repeat runs, not every such curve was filed as active; the % refers to the signal ratio; also: % is scaled to controls: 0 for no effect and ±100 for the full control effect)
Procedure, shortened: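 Ratiometric FRET readout (405 nm excitation; 460 and 530 nm emission) of a beta-lactamase gene driven by the ER stress response element, after 2 hr substrate loading. HeLa ESRE-bla cells were seeded overnight and treated with compounds for only 5 hr at 37 C.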

[13] = qHTS assay to identify small molecule agonists of the endoplasmic reticulum stress response signaling pathway - cell viability counter screen (AID 1159517; calls by dose curve)
Procedure, shortened: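 In parallel with the ESRE reporter read, cytotoxicity was scored by CellTiter-Glo luminescence (30 min, room temperature) on HeLa ESRE-bla cells dosed for 5 hr.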

[14] = qHTS assay to identify small molecule antagonists of the retinoid-related orphan receptor gamma (ROR-gamma) signaling pathway - cell viability counter screen (AID 1159520)
Procedure, shortened: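 Tet-on ROR gamma CHO cells were given compounds for 2 hr, then doxycycline hyclate at 1 uM final, and incubated 16 hr at 37 C. Viability was measured as ATP content by CellTiter-Glo luminescence.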

[15] = target: Nuclear receptor ROR-gamma (Homo sapiens) (UniProt P51449); experiment: qHTS assay to identify small molecule antagonists of the retinoid-related orphan receptor gamma (ROR-gamma) signaling pathway (AID 1159521)
Procedure, shortened: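 Cells were plated, rested 4 h at 37 C, exposed to compounds for 2 h, then given 1 uM final doxycycline hyclate to induce RORγ expression. After 16 h, ONE-Glo luminescence from the ROR response element reporter was measured.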

[16] = qHTS assay to identify small molecule agonists of the AP-1 signaling pathway - cell viability counter screen (AID 1159525; calls by dose curve; also: nearly all actives have a fitted effect of over 55% in size)
Procedure, shortened: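 Same-well cytotoxicity counter screen of the Tox21 10K library in ME-180 cells. The readout is ATP-dependent luminescence after 5 h compound treatment. Data are normalised to DMSO and tetra n-octyl ammonium bromide controls.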

[17] = qHTS assay to identify small molecule agonists of the AP-1 signaling pathway (AID 1159526; calls by dose curve; also: % is scaled to controls: 0 for no effect and ±100 for the full control effect)
[18] = target: Retinoic acid receptor RXR-alpha (Homo sapiens) (UniProt P19793); experiment: qHTS assay to identify small molecule agonists of the RXR signaling pathway (AID 1159527; calls by dose curve; also: % is scaled to controls: 0 for no effect and ±100 for the full control effect; nearly all actives have a fitted effect of over 35% in size)
Retinoic acid receptor RXR-alpha (Homo sapiens), sequence (P19793 whole entry, looked up): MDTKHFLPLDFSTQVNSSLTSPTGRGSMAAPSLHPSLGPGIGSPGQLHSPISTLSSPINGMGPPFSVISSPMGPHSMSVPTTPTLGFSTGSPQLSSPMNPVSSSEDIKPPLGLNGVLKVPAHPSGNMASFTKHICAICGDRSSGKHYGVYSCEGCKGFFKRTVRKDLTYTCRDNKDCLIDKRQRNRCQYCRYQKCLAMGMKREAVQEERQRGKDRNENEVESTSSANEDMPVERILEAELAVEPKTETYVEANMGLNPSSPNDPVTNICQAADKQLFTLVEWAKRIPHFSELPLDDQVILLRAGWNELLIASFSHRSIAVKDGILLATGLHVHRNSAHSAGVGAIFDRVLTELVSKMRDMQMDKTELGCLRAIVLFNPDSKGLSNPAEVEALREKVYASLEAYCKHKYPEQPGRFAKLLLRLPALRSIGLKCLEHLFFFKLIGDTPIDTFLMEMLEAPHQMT
Procedure, shortened: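 Cells plated at 2,000/well, rested 5 hr at 37 C, pin-dosed with DMSO compound solutions, incubated 16 hr, then loaded with B/G FRET substrate for 2 hr at RT before dual-emission fluorescence reading.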

[19] = qHTS assay to identify small molecule agonists of the peroxisome proliferator-activated receptor delta (PPARd) signaling pathway - cell viability counter screen (AID 743211); also: % is scaled to controls: 0 for no effect and ±100 for the full control effect; nearly all actives have a fitted effect of over 55% in size
Procedure, shortened: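 Counter screen for cytotoxicity run in parallel with the PPARd reporter screen. Beta-lactamase reporter HEK293H cells exposed to compounds 17 h; ATP-based CellTiter-Glo luminescence quantified viability.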

CC(C)(C)OC(=O)c1ccccc1C(=O)O
inactive: outcome [1] | outcome [2] | outcome [3] | outcome [4] | outcome [5] | outcome [6] | outcome [7] | outcome [8] | outcome [9] | outcome [10] | outcome [11] | Potency [12] | outcome [13] | outcome [14] | outcome [15] | outcome [16] | Potency [17] | Potency [18]

COC(C)(C)CC(C)=O
inactive: outcome [19] | outcome [1] | outcome [3] | outcome [4] | outcome [5] | outcome [6] | outcome [7] | outcome [10] | outcome [11] | Potency [12] | outcome [13] | outcome [14] | outcome [15] | outcome [16] | Potency [17] | Potency [18]

CCCCN=C(N)N=C(N)N
inactive: outcome [1] | outcome [2] | outcome [3] | outcome [7] | outcome [11] | Potency [12] | outcome [13] | outcome [15] | outcome [16] | Potency [17] | Potency [18]

COC(=O)c1ccccc1Cl
inactive: outcome [19] | outcome [1] | outcome [2] | outcome [3] | outcome [5] | outcome [7] | outcome [8] | outcome [10] | outcome [11] | Potency [12] | outcome [15] | outcome [16] | Potency [17] | Potency [18]

CCCCCCCCCCCCCCCC(=O)OC
inactive: outcome [1] | outcome [2] | outcome [3] | outcome [4] | outcome [5] | outcome [6] | outcome [7] | outcome [8] | outcome [9] | outcome [11] | Potency [12] | outcome [13] | activity, negative = cytotoxicity [14] 1.29% [at 19 µM] | activity change, negative = inhibition [15] 7.03% [at 19 µM] | activation [17] 17.1% [at 15.8 µM] | activation [18] -1.09% [at 15.8 µM]

CC(=O)c1c(C)cc(C(C)(C)C)cc1C
inactive: outcome [19] | outcome [1] | outcome [2] | outcome [3] | outcome [5] | outcome [7] | outcome [8] | outcome [9] | outcome [10] | outcome [13] | outcome [14] | outcome [15] | Potency [17] | Potency [18]

CC(=O)SCC(CC(=O)c1ccc(C)cc1)C(=O)O (stereo unspecified)
inactive: outcome [19] | outcome [1] | outcome [2] | outcome [3] | outcome [4] | outcome [6] | outcome [7] | outcome [8] | outcome [9] | outcome [10] | outcome [11] | Potency [12] | outcome [13] | outcome [14] | outcome [15] | outcome [16] | Potency [17] | Potency [18]

NNC(=O)CCCCC(=O)NN
inactive: outcome [19] | outcome [1] | outcome [2] | outcome [4] | outcome [5] | outcome [6] | outcome [7] | outcome [8] | outcome [9] | outcome [10] | outcome [11] | Potency [12] | outcome [14] | outcome [15] | outcome [16] | Potency [17] | Potency [18]

CN(C)CCc1c[nH]c2ccc(C[C@H]3COC(=O)N3)cc12
inactive: outcome [19] | outcome [2] | outcome [4] | outcome [5] | outcome [6] | outcome [7] | outcome [11] | Potency [12] | outcome [13] | outcome [14] | outcome [15] | outcome [16] | Potency [17] | Potency [18]

NC[C@H]1O[C@H](O[C@H]2[C@H](O)[C@@H](O[C@H]3O[C@H](CO)[C@@H](O)[C@H](N)[C@H]3O)[C@H](N)C[C@@H]2N)[C@H](N)[C@@H](O)[C@@H]1O
inactive: outcome [2] | outcome [5] | outcome [7] | outcome [8] | outcome [9] | outcome [10] | outcome [13] | activity, negative = cytotoxicity [14] 0.5% [at 19 µM] | activity change, negative = inhibition [15] -19.4% [at 19 µM] | viability change, negative = cytotoxic [16] 1.49% [at 15.8 µM] | activation [17] 0.424% [at 15.8 µM] | activation [18] 4.18% [at 15.8 µM]

CC[C@@]1(c2ccccc2)NC(=O)N(C)C1=O
inactive: outcome [19] | outcome [1] | outcome [2] | outcome [4] | outcome [5] | outcome [6] | outcome [7] | outcome [8] | outcome [10] | outcome [11] | Potency [12] | outcome [13] | outcome [15] | outcome [16] | Potency [17] | Potency [18]
